What was measured:
Experiment in all cases: log2 ratio of Biotin-Ahx-Ub-VS probe labelling (fragment/DMSO); higher = less target engagement (more negative = stronger competition), active = hit call of the paper (q ≤ 0.05, log2 ratio ≤ -1)
Details in all cases: compound concentration: 200 uM; treatment time: 3 h
USP42 = target: T1, USP42 (UniProt Q9H9J4)
T1 sequence (whole entry): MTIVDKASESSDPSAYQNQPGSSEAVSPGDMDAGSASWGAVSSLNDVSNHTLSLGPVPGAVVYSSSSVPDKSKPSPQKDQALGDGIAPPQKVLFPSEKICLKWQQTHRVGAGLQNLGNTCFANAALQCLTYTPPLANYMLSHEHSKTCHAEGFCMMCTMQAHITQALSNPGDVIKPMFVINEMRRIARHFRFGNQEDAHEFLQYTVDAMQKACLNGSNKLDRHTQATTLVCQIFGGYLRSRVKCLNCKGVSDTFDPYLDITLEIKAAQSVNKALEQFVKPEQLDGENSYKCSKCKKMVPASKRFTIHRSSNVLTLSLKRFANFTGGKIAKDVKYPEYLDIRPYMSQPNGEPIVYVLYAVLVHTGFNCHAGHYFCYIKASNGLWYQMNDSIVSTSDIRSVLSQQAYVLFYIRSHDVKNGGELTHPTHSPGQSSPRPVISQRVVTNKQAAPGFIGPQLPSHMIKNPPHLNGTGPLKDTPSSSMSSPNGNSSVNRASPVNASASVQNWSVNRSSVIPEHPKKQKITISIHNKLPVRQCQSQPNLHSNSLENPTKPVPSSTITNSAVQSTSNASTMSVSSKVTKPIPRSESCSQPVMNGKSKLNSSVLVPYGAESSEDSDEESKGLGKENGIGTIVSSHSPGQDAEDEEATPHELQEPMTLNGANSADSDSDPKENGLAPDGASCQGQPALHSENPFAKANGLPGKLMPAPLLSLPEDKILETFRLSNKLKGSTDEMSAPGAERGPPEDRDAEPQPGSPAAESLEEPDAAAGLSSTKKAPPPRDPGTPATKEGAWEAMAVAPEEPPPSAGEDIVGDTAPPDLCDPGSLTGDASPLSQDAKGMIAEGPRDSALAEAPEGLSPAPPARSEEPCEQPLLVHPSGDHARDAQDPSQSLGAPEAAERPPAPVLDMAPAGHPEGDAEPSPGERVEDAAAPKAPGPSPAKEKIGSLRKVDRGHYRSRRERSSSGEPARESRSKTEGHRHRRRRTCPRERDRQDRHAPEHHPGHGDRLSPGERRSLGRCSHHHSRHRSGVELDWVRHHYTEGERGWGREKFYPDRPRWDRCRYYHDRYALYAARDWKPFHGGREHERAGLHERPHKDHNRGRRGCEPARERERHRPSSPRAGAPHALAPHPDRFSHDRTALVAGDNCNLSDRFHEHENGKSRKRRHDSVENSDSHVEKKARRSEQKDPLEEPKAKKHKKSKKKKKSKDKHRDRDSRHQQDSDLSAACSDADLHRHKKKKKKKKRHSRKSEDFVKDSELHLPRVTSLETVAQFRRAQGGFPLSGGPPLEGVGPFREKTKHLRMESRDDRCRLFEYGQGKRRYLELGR
Outline: (§1)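 The table lists average log2 ratios of fragment over vehicle, from an unpaired t-test on global-median-normalised Spectronaut label-free quantities. Proteins with ≥2 unique peptides were used. Samples were HEK293T lysate (495 µg) treated in triplicate with fragment at 200 µM or vehicle for 3 h, then with Biotin-Ahx-Ub-VS (0.5 µM final) for 1 h, with labelled DUBs NeutrAvidin-enriched and run by diaPASEF LC-MS/MS.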

USP46 = USP46 (UniProt P62068)
Outline: as §1

USP47 = target: T2, USP47 (UniProt Q96K76)
T2 sequence (whole entry): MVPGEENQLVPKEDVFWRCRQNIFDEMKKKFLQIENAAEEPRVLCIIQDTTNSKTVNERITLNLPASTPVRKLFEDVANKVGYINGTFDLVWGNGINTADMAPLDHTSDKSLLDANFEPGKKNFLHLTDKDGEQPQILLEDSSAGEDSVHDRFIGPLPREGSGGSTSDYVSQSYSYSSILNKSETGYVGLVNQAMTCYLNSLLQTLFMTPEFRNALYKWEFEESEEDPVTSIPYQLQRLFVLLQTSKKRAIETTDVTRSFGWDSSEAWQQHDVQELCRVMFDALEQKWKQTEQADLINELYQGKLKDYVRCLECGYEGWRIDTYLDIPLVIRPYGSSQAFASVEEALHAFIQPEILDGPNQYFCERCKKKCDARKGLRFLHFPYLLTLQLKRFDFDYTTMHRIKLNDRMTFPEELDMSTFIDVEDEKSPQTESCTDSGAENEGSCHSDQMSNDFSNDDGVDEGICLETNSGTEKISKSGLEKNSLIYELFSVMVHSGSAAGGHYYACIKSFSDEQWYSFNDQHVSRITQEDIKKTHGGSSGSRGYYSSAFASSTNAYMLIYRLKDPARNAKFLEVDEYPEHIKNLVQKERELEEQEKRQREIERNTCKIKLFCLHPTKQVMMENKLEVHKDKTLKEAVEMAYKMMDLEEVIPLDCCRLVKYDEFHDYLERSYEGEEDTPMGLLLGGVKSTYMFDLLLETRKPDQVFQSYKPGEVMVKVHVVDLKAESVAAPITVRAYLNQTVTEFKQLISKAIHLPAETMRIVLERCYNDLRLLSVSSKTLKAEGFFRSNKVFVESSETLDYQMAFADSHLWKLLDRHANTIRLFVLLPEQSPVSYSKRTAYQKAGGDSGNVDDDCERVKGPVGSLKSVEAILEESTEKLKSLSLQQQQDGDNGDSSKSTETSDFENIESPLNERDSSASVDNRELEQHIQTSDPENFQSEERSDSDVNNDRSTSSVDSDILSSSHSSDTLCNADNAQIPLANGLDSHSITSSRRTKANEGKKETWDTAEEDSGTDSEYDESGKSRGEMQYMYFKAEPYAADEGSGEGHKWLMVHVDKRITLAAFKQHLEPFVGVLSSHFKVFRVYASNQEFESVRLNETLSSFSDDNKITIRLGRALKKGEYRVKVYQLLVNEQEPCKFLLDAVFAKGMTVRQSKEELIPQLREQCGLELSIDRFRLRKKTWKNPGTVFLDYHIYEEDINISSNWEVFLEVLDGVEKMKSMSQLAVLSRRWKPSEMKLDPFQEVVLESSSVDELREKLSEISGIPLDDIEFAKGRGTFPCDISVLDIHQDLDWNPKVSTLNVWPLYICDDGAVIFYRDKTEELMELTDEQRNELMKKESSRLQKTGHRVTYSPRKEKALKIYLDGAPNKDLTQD
Outline: as §1

USP48 = target: T3, USP48 (UniProt Q86UV5)
T3 sequence (whole entry): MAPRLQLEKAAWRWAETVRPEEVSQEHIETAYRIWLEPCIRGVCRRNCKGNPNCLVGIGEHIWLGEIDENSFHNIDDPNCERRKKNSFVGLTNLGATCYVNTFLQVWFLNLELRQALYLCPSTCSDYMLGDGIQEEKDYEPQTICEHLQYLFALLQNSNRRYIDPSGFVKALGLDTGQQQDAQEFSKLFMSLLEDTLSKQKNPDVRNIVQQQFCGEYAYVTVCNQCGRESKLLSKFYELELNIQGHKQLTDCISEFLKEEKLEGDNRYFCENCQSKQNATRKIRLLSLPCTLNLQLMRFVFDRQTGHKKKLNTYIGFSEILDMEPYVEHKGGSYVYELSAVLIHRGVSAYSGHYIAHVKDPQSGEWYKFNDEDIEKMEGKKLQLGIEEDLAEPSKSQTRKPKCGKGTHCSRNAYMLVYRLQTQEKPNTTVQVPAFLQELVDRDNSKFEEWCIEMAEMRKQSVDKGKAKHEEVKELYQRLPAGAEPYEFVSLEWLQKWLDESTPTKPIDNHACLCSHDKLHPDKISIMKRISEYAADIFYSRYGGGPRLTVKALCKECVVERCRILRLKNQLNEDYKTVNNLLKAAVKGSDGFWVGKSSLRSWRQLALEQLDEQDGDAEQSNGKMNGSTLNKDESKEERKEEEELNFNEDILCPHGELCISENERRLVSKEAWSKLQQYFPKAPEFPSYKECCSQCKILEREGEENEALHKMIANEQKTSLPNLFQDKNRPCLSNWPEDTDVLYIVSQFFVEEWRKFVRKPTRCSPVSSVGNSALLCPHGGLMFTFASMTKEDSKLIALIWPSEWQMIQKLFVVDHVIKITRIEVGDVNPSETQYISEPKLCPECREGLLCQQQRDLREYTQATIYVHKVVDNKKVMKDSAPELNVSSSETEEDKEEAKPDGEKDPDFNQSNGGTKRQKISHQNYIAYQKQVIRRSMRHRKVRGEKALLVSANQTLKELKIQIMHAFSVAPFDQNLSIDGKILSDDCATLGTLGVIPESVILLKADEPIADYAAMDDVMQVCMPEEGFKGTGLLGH
Outline: as §1

USP5 = target: T4, USP5 (UniProt P45974)
T4 sequence (whole entry): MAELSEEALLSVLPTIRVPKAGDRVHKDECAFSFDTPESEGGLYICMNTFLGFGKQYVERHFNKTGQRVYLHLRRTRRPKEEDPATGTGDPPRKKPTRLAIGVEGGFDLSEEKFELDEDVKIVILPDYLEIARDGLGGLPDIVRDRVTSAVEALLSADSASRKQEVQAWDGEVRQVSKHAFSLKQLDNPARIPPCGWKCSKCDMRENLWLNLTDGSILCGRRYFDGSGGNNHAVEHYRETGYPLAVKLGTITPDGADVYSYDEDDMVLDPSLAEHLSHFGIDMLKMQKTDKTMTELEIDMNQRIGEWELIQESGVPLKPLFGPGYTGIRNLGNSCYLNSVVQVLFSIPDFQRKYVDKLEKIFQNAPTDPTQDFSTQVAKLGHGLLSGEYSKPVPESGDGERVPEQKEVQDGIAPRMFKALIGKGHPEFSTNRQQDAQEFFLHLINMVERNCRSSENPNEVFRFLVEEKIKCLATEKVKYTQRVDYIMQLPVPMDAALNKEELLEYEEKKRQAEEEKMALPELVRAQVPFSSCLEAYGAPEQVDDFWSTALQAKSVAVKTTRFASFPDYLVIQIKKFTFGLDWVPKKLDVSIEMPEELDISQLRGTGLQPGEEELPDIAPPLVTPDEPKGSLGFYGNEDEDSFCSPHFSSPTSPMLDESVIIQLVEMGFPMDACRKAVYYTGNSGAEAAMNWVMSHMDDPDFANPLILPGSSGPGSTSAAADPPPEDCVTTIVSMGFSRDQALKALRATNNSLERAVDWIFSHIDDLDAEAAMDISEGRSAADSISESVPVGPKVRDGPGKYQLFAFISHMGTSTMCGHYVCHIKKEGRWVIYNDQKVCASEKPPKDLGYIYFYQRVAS
Outline: as §1

USP54 = USP54 (UniProt Q70EL1)
Outline: as §1

USP7 = USP7 (UniProt Q93009)
Outline: as §1

USP8 = target: T5, USP8 (UniProt P40818)
T5 sequence (whole entry): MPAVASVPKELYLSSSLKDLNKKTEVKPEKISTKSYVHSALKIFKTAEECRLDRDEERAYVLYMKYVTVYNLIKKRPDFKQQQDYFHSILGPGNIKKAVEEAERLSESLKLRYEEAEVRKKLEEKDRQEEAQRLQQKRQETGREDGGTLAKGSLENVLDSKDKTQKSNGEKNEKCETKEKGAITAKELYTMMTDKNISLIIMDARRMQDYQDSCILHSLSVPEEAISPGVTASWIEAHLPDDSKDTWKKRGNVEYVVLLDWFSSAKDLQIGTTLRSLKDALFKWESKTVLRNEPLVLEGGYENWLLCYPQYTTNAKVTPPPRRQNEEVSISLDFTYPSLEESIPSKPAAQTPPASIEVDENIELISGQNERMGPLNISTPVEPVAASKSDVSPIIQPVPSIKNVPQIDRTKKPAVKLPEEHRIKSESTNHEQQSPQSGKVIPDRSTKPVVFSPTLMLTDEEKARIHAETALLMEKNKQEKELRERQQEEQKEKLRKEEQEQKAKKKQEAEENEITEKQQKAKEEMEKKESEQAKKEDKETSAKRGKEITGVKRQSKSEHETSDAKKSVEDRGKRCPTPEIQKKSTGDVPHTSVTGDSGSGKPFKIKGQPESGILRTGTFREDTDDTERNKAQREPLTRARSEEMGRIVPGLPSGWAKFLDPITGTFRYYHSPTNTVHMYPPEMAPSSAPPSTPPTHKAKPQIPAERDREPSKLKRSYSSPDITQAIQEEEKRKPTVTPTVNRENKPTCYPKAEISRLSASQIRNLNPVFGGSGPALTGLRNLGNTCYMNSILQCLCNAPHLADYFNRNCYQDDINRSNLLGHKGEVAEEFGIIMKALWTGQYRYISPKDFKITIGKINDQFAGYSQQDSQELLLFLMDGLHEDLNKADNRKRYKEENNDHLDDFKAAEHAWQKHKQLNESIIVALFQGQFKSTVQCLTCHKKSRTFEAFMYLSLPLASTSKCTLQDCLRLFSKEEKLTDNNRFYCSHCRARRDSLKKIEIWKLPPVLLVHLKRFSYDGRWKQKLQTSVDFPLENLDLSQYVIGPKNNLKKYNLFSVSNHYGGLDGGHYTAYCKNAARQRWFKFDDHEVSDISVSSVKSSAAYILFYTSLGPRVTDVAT
Outline: as §1

USP9X = USP9X (UniProt Q93008)
Outline: as §1

UniProt O00487 = target: UniProt O00487
Outline: as §1

Measured: log2 ratio of Biotin-Ahx-Ub-VS probe labelling

Chain of USP46 (P62068 whole entry): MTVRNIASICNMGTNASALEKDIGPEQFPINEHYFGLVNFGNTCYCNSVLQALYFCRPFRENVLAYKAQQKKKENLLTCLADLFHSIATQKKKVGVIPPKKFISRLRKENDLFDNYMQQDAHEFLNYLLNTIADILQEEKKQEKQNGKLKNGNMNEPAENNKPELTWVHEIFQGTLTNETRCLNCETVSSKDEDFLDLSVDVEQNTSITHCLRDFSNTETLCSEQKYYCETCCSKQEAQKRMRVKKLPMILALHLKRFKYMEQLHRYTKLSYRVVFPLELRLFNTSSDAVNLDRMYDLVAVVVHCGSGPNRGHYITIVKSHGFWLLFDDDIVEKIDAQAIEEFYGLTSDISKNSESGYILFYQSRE
Chain of USP54 (Q70EL1 whole entry): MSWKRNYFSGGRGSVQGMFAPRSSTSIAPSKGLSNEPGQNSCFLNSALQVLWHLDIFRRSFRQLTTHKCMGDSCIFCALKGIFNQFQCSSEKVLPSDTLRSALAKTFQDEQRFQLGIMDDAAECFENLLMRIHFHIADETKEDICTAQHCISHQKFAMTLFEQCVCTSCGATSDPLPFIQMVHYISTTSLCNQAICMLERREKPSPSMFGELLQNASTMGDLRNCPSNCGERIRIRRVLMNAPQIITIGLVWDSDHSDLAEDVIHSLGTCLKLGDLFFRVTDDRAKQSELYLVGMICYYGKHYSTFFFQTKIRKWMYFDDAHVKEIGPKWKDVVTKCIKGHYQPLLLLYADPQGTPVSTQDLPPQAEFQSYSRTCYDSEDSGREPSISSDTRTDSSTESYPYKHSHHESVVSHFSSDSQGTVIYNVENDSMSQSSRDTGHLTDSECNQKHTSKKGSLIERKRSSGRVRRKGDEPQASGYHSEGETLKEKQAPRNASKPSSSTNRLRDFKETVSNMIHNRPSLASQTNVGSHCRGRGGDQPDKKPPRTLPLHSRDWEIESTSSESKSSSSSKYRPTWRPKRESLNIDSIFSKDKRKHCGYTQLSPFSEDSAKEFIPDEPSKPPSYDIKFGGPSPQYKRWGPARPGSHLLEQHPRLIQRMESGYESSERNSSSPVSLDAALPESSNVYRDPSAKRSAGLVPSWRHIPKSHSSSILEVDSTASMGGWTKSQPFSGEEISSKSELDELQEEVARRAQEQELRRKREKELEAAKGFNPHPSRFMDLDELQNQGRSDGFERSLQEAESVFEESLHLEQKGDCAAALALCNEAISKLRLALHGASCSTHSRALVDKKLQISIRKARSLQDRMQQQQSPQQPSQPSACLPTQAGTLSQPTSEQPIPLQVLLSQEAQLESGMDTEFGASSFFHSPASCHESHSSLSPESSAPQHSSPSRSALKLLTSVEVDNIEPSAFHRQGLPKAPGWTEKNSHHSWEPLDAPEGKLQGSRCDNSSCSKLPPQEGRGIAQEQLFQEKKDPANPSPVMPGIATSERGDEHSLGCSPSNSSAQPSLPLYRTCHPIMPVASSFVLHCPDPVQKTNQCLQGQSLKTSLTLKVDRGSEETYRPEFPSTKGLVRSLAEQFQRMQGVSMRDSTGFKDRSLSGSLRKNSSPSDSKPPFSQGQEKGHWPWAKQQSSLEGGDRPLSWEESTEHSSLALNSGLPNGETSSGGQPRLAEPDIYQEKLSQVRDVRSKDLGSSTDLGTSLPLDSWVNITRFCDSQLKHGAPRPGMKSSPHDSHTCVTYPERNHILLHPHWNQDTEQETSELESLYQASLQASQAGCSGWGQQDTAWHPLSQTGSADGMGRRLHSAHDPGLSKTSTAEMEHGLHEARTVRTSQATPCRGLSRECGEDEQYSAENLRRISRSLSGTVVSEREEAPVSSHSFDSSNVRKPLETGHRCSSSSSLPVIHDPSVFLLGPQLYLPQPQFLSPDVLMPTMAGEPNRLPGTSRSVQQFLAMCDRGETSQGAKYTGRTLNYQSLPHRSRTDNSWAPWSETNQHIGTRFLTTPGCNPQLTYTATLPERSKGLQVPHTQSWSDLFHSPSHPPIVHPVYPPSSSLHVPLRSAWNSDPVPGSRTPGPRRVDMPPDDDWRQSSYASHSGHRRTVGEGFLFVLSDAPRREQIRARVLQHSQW
Chain of USP9X (Q93008 whole entry): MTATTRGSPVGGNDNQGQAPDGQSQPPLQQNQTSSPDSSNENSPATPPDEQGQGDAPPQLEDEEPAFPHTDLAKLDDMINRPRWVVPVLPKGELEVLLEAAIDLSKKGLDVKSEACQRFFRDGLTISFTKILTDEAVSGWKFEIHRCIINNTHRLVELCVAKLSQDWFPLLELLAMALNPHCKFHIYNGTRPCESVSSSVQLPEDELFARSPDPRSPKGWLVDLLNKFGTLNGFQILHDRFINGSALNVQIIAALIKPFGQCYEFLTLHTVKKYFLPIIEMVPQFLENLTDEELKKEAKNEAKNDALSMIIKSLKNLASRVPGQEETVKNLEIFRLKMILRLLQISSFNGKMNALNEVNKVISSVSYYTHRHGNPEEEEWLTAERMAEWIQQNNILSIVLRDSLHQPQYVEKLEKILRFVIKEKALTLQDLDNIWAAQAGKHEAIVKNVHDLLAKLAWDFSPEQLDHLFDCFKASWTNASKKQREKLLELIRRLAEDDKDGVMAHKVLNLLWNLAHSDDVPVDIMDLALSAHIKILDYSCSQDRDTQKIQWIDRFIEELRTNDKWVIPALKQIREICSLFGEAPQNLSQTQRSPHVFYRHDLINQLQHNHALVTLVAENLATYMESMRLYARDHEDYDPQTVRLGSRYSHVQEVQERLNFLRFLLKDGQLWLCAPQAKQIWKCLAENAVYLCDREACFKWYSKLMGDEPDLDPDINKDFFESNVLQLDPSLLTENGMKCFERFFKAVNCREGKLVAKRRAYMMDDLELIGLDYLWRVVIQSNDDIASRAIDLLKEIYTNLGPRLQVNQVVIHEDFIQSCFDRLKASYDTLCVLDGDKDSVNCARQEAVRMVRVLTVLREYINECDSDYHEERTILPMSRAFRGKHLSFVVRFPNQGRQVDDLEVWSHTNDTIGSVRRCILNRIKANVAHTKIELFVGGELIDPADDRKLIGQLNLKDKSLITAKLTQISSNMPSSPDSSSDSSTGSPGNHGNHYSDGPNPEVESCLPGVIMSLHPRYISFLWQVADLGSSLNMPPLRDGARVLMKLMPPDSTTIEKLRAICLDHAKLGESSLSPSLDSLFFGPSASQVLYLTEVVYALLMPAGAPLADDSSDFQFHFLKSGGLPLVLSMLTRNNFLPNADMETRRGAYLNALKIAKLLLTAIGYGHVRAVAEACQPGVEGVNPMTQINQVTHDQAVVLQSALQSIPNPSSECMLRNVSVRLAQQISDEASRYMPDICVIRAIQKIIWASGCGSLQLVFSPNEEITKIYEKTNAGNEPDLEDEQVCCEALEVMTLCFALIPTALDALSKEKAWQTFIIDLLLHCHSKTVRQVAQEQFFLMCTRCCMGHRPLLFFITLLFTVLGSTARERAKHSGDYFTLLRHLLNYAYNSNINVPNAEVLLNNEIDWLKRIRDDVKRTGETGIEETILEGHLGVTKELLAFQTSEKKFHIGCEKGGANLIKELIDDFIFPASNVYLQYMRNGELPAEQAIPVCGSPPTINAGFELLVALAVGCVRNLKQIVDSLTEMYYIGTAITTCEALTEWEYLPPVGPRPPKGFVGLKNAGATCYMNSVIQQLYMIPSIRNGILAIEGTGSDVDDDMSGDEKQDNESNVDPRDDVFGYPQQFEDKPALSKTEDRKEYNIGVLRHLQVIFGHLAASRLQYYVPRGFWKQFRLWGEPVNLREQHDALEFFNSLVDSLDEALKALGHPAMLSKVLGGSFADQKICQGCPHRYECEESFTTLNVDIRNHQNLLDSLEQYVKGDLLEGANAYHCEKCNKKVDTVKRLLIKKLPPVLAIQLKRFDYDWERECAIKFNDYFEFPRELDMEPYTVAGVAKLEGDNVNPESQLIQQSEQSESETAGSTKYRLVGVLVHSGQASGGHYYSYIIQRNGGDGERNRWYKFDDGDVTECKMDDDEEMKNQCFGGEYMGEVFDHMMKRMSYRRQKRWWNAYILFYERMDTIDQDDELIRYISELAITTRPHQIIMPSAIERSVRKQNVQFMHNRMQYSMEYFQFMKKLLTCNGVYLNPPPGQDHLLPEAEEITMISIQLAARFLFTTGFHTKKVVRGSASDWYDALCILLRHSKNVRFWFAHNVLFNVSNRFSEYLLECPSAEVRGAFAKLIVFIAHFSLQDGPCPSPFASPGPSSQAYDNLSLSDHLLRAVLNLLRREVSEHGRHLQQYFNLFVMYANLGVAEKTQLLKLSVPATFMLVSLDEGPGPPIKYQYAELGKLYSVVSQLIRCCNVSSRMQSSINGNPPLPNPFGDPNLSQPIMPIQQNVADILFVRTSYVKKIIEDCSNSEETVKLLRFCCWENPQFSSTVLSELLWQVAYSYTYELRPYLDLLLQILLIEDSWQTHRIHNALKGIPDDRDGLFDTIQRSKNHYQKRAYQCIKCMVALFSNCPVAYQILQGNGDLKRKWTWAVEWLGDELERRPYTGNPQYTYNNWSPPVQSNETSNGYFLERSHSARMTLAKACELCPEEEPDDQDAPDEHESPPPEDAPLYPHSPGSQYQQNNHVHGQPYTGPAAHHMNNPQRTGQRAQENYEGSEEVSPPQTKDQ
Chain of UniProt O00487 (O00487 whole entry): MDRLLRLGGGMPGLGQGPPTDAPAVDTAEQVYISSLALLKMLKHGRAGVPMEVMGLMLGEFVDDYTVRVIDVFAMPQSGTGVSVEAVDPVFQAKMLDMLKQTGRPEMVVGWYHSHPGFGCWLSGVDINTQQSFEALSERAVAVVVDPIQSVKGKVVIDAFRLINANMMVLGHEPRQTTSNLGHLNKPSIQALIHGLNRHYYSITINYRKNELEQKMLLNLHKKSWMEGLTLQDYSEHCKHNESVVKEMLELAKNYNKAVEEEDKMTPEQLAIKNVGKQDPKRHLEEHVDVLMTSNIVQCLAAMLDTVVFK

O=C(O)C1Cc2ccccc2CN1C(=O)CCl (stereo not given)
inactive: USP42 -0.449 | USP46 -0.111 | USP47 -0.301 | USP48 -0.543 | USP5 -0.0229 | USP54 0.788 | USP7 -0.333 | USP8 -0.283 | USP9X -0.449 | UniProt O00487 -0.262

From the supplement of paper PMC11732987, “Enantioselective OTUD7B fragment discovery through chemoproteomics screening and high-throughput optimisation” (Communications Chemistry, 2025)
